From PubChem BioAssay AID1159580 (chemical genetic matrix, 2015)
Hit rate of the full screen: of about 5,500 compounds, about 2,000 (36%) were called active. Roughly 18% stayed inconclusive and do not appear here. Some of the results follow. A number with no mark means an inactive call. Rule as the data show it: active = normalized growth mostly below about 0.91 (no sharp cut-off); inconclusive = no clear call, values can overlap the other calls; inactive = mostly above about 0.92.

Assay: chemical genetic growth profiling, strain panel (AID 1159580);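 also: tested at 20 µM; growth read once vehicle control cultures reached saturation at 30 °C; 1 = growth at the plate median or of vehicle wells; lower values mean less growth of the strain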
Details: S. cerevisiae deletion strains, growth OD

With `N#Cc1c(Cl)cccc1N1CCCC1` the normalized growth (locus YAL013W, strain DEP1, active compounds read low) was 0.877 (active), the normalized growth (locus YBR229C, strain ROT2, active compounds read low) was 0.935 and the normalized growth (locus YDL101C, strain DUN1, active compounds read low) was 0.87 (active). For the same molecule, the normalized growth (locus YDL134C, strain PPH21, active compounds read low) was 0.98, the normalized growth (locus YDR150W, strain NUM1, active compounds read low) was 0.85 and the normalized growth (locus YEL061C, strain CIN8, active compounds read low) was 0.891 (active). The normalized growth (locus YGR078C, strain PAC10, active compounds read low) was 0.851 (active), the normalized growth (locus YHR030C, strain SLT2, active compounds read low) was 0.615 (active) and the normalized growth (locus YHR087W, strain rtc3, active compounds read low) was 0.886 (active). The normalized growth (locus YJR043C, strain POL32, active compounds read low) was 0.861 (active), the normalized growth (locus YJR075W, strain HOC1, active compounds read low) was 0.801 (active) and the normalized growth (locus YLR039C, strain RIC1, active compounds read low) was 0.576 (active). For the same molecule, the normalized growth (locus YLR058C, strain SHM2 (second series), active compounds read low) was 0.952, the normalized growth (locus YLR085C, strain ARP6, active compounds read low) was 0.791 and the normalized growth (locus YLR262C, strain YPT6, active compounds read low) was 0.567 (active). For the same molecule, the normalized growth (locus YML094W, strain GIM5, active compounds read low) was 0.779 (active), the normalized growth (locus YMR219W, strain ESC1, active compounds read low) was 0.931 (active) and the normalized growth (locus YMR263W, strain SAP30, active compounds read low) was 0.915. The normalized growth (locus YNL128W, strain TEP1, active compounds read low) was 0.922, the normalized growth (locus YNL153C, strain GIM3, active compounds read low) was 0.833 (active) and the normalized growth (locus YNL298W, strain CLA4 (second series), active compounds read low) was 0.762 (active). For the same molecule, the normalized growth (locus YNL322C, strain KRE1, active compounds read low) was 0.929 (active), the normalized growth (locus YNR030W, strain Alg12, active compounds read low) was 0.83 (active) and the normalized growth (locus YOL006C, strain TOP1, active compounds read low) was 0.473 (active). For the same molecule, the normalized growth (locus YPL055C, strain LGE1, active compounds read low) was 0.776 (active), the normalized growth (locus YPL241C, strain CIN2, active compounds read low) was 0.815 (active) and the normalized growth (locus YPR135W, strain CTF4, active compounds read low) was 0.769.
